Only some compounds are listed: those with a hit (about 19% of all), similar ones and a draw of the others.
HT1080 IDH1KD tx – kills HT-1080 cells with IDH1 knockdown; HT-1080 IDH1 knockdown viability, ATP luminescence, 48 h; Potency, µM (series often up to 46.1 µM), without a hit: at the top dose activity, negative = toxicity, usual class: cytotoxic; 360,000 tested, 2% active; AID 686971;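 also: potency is read from the fitted curve at half-maximal effect; 0% = DMSO wells and -100% = cell-free medium wells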
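After a 2 h attachment period, IDH1KD HT-1080 cells took pin-transferred compound for 48 h at 37 °C; ATP-based luminescence after 10 min room-temperature reagent incubation reported viability.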
IL-1B inflam inh – blocks inflammasome-driven IL-1 beta release; activity change, % at 57.5 µM; 360,000 tested, 4.7% active; AID 743279; THP-1 LPS/ATP IL-1B secretion, AlphaLISA, 16 h; active compounds read low; in the data active = activity change below about -50%; inconclusive = mostly about -30% to -49%
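Secreted IL-1B measured by AlphaLISA bead assay after 16 h compound exposure of THP-1 cells; compounds (final up to 57.5 uM) added 1 h before LPS (250 ng/mL) and ATP (1.25 mM) stimulation; lower signal means less secretion.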
DT40 TDP1 CPT – DT40-hTDP1 cell growth loss with CPT; chicken DT40 Tdp1-/-;hTDP1 cells + 20 nM CPT, ATP luminescence, 48 h; Potency, µM (series often up to 46.2 µM), for the others: at the highest dose activity change, negative = growth inhibition, most hits filed as inhibitors; 420,000 tested, 12% active; AID 686979; also: potency is read from the fitted curve at half-maximal effect; nearly all actives have a fitted effect of over 55% in size
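Chicken DT40 Tdp1-/- cells complemented with human TDP1, 400 cells/well, exposed to compounds plus 20 nM camptothecin for at least 48 h at 37 C; viability read as ATP content by CellTiter-Glo luminescence.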
HT1080-NT tox – kills 2HG-producing HT-1080-NT fibrosarcoma cells; HT-1080-NT fibrosarcoma viability, CellTiter-Glo ATP luminescence, 48 h; Potency, µM (doses to about 46.1 µM), for the others: at the highest dose activity, negative = less viability, most hits filed as cytotoxic; 360,000 tested, 1.6% active; AID 686970;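 also: NT is the 2HG producing partner of a matched IDH1 knockdown line; potency is read from the fitted curve at half-maximal effect; 0% = DMSO-treated cells and -100% = media-only wells without cells; nearly all actives have a fitted effect of over 55% in size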
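Compounds were tested in concentration-response format on HT-1080-NT cells for 48 hours at 37 degrees C. Cell viability came from CellTiter-Glo luminescence; curves were classified by r2, response magnitude and activity.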
DT40 TDP1 no CPT – qHTS for Inhibitors of human tyrosyl-DNA phosphodiesterase 1 (TDP1): qHTS in cells in absence of CPT; Potency, µM (doses to about 46.2 µM), for the others: top-dose activity change, negative = growth inhibition, most hits filed as inhibitors; DT40 Tdp1-/- hTDP1 cells, no CPT, ATP luminescence, 48 h; 420,000 tested, 15% active; also: potency is read from the fitted curve at half-maximal effect; nearly all actives have a fitted effect of over 55% in size
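Readout: luminescence from CellTiter-Glo after 30 min in the dark at RT. Cells: DT40 Tdp1-/- with stable hTDP1, 400/well. Exposure: compounds alone, ≥48 hr, 37 °C.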
* marks the source's active call; other numbers are inactive results; ? = inconclusive; / = not tested or not shown; ! = repeats disagree; [ ] = remark or other dose. Unless noted, calls follow the shape of the dose curve; as a rule, active = well fitted curve in the direction sought with a large enough effect; inconclusive = small, poorly fitted or top-dose-only effect, or another doubt; inactive = no such curve, though single readings can be large; an effect the other way counts as inactive or inconclusive. Unless noted, % is scaled to controls: 0 for no effect and ±100 for the full control effect.

SMILES	HT1080 IDH1KD tx	IL-1B inflam inh	DT40 TDP1 CPT	HT1080-NT tox	DT40 TDP1 no CPT
O=C(CCn1nc(-c2ccc(Cl)cc2)ccc1=O)N1CCN(c2ccccc2)CC1	0%	-4	?	-8%	?
CCn1nnc(NC(=O)c2ccc([N+](=O)[O-])o2)n1	?	-78*	?	?	?
CC1=C(c2ccccc2)C(=S)NC(C)(C)C1	33µM*	30	-13%	-10%	-10%
COc1ccc(-c2noc(-c3ccoc3C)n2)cc1	-11%	25	?	-3%	18µM*
O=C(CN1CCN(c2ccccn2)CC1)Nc1cccc(S(=O)(=O)N2CCCC2)c1	-7%	2	?	-3%	16µM*
NC(=O)C1CCN(C(=O)c2ccc(Cl)c(S(=O)(=O)N3CCc4ccccc43)c2)CC1	-1%	15	?	-1%	?
Nc1c(C(=O)Nc2ccccc2)nnn1-c1ccc2c(c1)OCCO2	-15%	-60*	-8%	-11%	?
CCc1nn(CCCC(=O)NC2CCCCC2C)c(=O)c2cc3occc3n12 (configuration not stated)	4%	3	?	5%	26µM*
CCN(CC)c1ccc(NC(=O)CCS(=O)(=O)c2ccc(Br)cc2)c(C)c1	-2%	13	?	12%	-24%
O=c1[nH]c(=S)[nH]cc1Oc1ccc(Br)cc1Br	-1%	17	-14%	3%	-4%
CN(C)c1ccc(CN(CC2CCCO2)C(=O)c2cccs2)cc1 (configuration not stated)	0%	0	?	-5%	-23%
O=C(Cn1cnc2ccccc2c1=O)NCCC(=O)N1CCN(c2ccccc2)CC1	5%	8	-14%	0%	-2%
COc1ccc(-c2cc(C(F)(F)F)nc(SCC(=O)Nc3sc4c(c3C#N)CCC4)n2)cc1	-2%	-8	?	17%	5.8µM*
O=C(CC1NCCN(Cc2ccccc2)C1=O)Nc1ccc(Cl)cc1 (configuration not stated)	-12%	-9	-22%	-11%	?
C=CCSc1nnc2nc3[nH]c4c(C)cccc4c3nn12	8%[9.24 µM]	0	1%	5%	?
COc1cccc(CNc2nc(NC(C)C)nc3ccsc23)c1	?	-23	23µM*	?	?
N=C1SC(CC(=O)Nc2ccc([N+](=O)[O-])cc2)C(=O)N1c1ccccc1 (configuration not stated)	?	-73*	0%	-21%	?
O=C(NCc1ccccc1F)Nc1nnc([C@@H]2C[C@H](O)[C@@H](CO)O2)s1	3%	12	2%	10%	-2%
OC(COc1cc(Cl)c(Cl)cc1Cl)CN1CCN(c2ncccn2)CC1 (configuration not stated)	-1%	-16	18µM*	7%	?
Cc1ccccc1N(CC(=O)Nc1ccc(F)cc1)S(C)(=O)=O	15%	-9	-5%	20%	12%
CCN1CCN(C(C(=O)NC2CCCCC2)c2ccnc3ccccc23)CC1 (configuration not stated)	4%	28	-5%	26%	1%
OC[C@@H]1CN(Cc2ccc(F)cc2)C[C@H](n2cnc3c(N4CCOCC4)ncnc32)O1	10%	20	-6%	10%	-1%
O=C(CCCn1c(=O)c2cccn2c2ccc(F)cc21)NCc1ccc(Cl)cc1	/	/	?	/	21µM*
CCCCNC(=O)c1cc2n(n1)C(C(F)(F)F)CC(c1ccccc1)N2 (configuration not stated)	6%	-9	-24%	-2%	-11%
CCc1ccc(-n2c(Cc3ccccc3)nnc2SCc2nc(-c3cccs3)no2)cc1	/	/	23µM*	/	16µM*
SMILES	HT1080 IDH1KD tx	IL-1B inflam inh	DT40 TDP1 CPT	HT1080-NT tox	DT40 TDP1 no CPT
COc1ccc(CN2CCC(n3cc(C(=O)N4CCCC4)nn3)CC2)c(OC)c1C	/	/	0%	/	-19%
O=C(NNc1ccccn1)C(c1ccccc1)c1ccccc1	5%	0	9%	6%	12%
c1csc(-c2nc3c4ccccc4c4ccccc4c3[nH]2)c1	?	-5	21µM*	-25%	?
Cc1ccccc1OCC(=O)Nc1ccc2nc(SCC(=O)N3CCCC3)sc2c1	/	/	16µM*	/	15µM*
O=C(COc1ccc(Cl)cc1)Nc1ccc(Cc2ccncc2)cc1	-19%	-71*	?	-1%	?
CC(C)Cc1nn2c(=O)cc(COC(=O)c3cccc(NC(=O)c4cccs4)c3)nc2s1	/	/	?	/	8.2µM*
C[C@H](NC(=O)C1CCN(S(=O)(=O)c2ccccc2)CC1)C(=O)NCc1cccnc1	1%	-4	-11%	7%	-19%
COc1ccccc1-c1nnc(C2CCN(C(=O)c3cccc(Cl)c3)CC2)o1	/	/	?	/	16µM*
O=C(CN1CCN(c2cccc(Cl)c2)CC1)NCc1ccccc1	-10%	-8	-21%	-4%	?
COc1ccc2c(C=O)c[nH]c2c1	9%	33	10%	0%	-26%
CN(Cc1ccccc1)C(=O)COC(=O)C12CC3CC(CC(Br)(C3)C1)C2	-4%	-2	26µM*	2%	?
CCCCCc1nc2c(c(=O)c3ccccc3n2C)c(=O)n1Cc1ccc(OC)cc1	6%	16	-30%	12%	-25%
COc1cc(NC(=O)C2=C(N3CCOCC3)/C(=C/c3ccc(Cl)cc3)CC2)cc(OC)c1OC	-21%	8	6.5µM*	-26%	7.3µM*
Cc1ccc(NC(=O)CCN2CCC(C(N)=O)CC2)cc1	15%	10	0%	12%	-12%
CC(=O)c1sc2nc(C)cc(C)c2c1N	-24%	-8	-23%	2%	?
COc1cccc(-c2ncc3ccccc3c2COC(=O)N2CCCCC2)c1	-7%	-1	?	2%	16µM*
COCCN(C(=O)COC(=O)c1ccccc1Nc1ccccc1)c1c(N)n(Cc2ccccc2)c(=O)[nH]c1=O	?	-53*	21µM*	?	?
CCOC(=O)N1CCN(C(=O)C[C@@H]2C[C@@]3(C(=O)OCC)CCC=C3N(Cc3ccccc3)C2=O)CC1	15%	-3	-18%	21%	-5%
CCN(CC(=O)Nc1c(F)cccc1F)C(=O)Cc1ccc2c(c1)CCC2	1%	-16	-20%	-6%	-21%
CCN(CC)CCN(Cc1cc2cc3c(cc2[nH]c1=O)OCCO3)C(=S)NCCCN(C)C	-20%	-17	5%	3%	11%
O=C(C1CCC(Cn2c(=S)[nH]c3ccccc3c2=O)CC1)N1CCN(c2ccccn2)CC1 (configuration not stated)	-4%	13	?	-1%	23µM*
COc1ccc2cc(C(=O)C3CCCN(C(=O)CSc4nnc(C)o4)C3)ccc2c1 (configuration not stated)	?	-22	18µM*	-46%	21µM*

Bioassay records (PubChem BioAssay)
